Rows were chosen to be rich in hits. Some 1.5% of all compounds tested hit in one or more screens of this group.
PLC-gamma1 inh: PLC-gamma1 enzyme inhibitors, primary screen, biochemical, fluorescence, purified enzyme | 0.84% of 370,000 active | AID 720700, 2013 | 1-phosphatidylinositol 4,5-bisphosphate phosphodiesterase gamma-1 (Homo sapiens), P19174 | inhibition, % at 12.2 µM | fluorogenic substrate
sPLA2-III inh: human group III sPLA2 inhibitors, primary screen, biochemical, QFRET, BODIPY PC-A2 liposome substrate. Group 3 secretory phospholipase A2 (Homo sapiens), Q9NZ20. QFRET BODIPY PC-A2 liposome hydrolysis, fluorescence. inhibition, % at 12.2 µM. 0.56% of 370,000 active;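 active means inhibition above mean plus 3 SD of compounds lying within the high and low control bounds, cut at about 19% in these data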;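 further: 0% = median of test compound wells and 100% = no enzyme DMSO wells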
Target sequence (Q9NZ20 whole entry, looked up): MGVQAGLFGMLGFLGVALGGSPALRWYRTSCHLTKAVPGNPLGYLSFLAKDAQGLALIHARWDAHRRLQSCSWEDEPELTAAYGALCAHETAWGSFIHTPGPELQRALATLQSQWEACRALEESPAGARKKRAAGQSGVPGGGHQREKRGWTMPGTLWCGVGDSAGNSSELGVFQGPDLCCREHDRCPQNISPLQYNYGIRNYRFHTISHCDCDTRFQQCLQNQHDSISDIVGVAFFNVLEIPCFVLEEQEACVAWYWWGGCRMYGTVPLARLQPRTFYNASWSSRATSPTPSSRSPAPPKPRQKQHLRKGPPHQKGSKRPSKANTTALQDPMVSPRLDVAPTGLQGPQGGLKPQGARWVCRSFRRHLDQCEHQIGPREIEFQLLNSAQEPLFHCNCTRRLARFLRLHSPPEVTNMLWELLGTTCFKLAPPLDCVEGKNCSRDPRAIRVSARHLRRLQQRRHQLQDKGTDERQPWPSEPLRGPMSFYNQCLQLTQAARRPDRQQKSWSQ
DAGLB inh: DAGLB lipase inhibitors, primary screen, biochemical, fluorescence, HTS; Diacylglycerol lipase-beta (Homo sapiens), Q8NCG7; HEK293T DAGLB membrane lysate, EnzChek fluorogenic substrate; inhibition, % at 5.17 µM; 0.059% of 340,000 active; AID 504411, 2011; in the data active means inhibition above about 34%;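 further: 0% = enzyme with vehicle and 100% = wells lacking enzyme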
PLC-beta3 inh: human PLC-beta3 inhibitors, primary screen, biochemical, fluorescence. Purified PLC-beta3, fluorogenic substrate. inhibition, % at 12.2 µM. 0.18% of 370,000 active; in the data active means inhibition above about 11%;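 further: 0% = median of compound wells on plate and 100% = full blocker control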
PLCgamma1 ctr: PLC-gamma1 enzyme inhibitors, counter-screen for PLC-beta3 inhibitor project, biochemical, fluorescence; 3.1% of 3,300 active; inhibition, % at 12.3 µM; AID 743258, 2014; purified PLC-gamma1, fluorogenic substrate; shares compounds with PLC-gamma1 inh
PLCbeta3 conf: PLC-beta3 inhibitor confirmation, biochemical, fluorescence, purified enzyme. 1% of 3,300 active. shares compounds with PLC-gamma1 inh. inhibition, % at 12.3 µM. fluorogenic substrate fluorescence; in the data active means inhibition above about 11%
* hit, by the source's call; x = no result shown. Unless noted, no stated cut-off is given here; in the data, active means inhibition above about 9.5%; inactive means the rest.

SMILES	PLC-gamma1 inh	sPLA2-III inh	DAGLB inh	PLC-beta3 inh	PLCgamma1 ctr	PLCbeta3 conf
Cc1ccc(S(=O)(=O)N2CCCCC2C(=O)N2CCN(Cc3ccccc3)CC2)cc1 (stereo not drawn)	12.1*	-3.7	-1.4	7.9	-2.8	-1.3
CCC(C)[C@H](NC(=O)Nc1cccc(Br)c1)C(=O)OC (stereo partly drawn)	12.6*	-3.5	0.1	9.4	-5.9	-1.1
O=C(Oc1cccc(N2C(=O)CCC2=O)c1)C1CC(=O)N(c2ccc(Br)cc2)C1 (stereo not drawn)	6.9	-1.9	-3.2	11.2*	-3.4	2.9
Cc1cnn(Cc2ccccc2)c1N	10.5*	8.3	-7.8	7.5	-8.7	-4.3
C=CCn1c(CSc2nc3ccccc3s2)n[nH]c1=S	-0.6	14.7	1.5	1.1	x	x
O=C(CSc1nnc(COc2ccccc2)n1-c1ccccc1)Nc1ccc2c(c1)OCCO2	0.0	-21.6	x	-0.3	x	x
Cc1occc1C(=O)NCc1ccc2c(c1)OCO2	10.6*	-2.4	-1.1	4.4	-7.1	-0.8
Nc1ncnc2c1ncn2[C@@H]1O[C@H](COP(=O)(O)O)[C@@H](O)[C@H]1O	39.0*	-2.9	1.4	-0.6	47.8*	-0.7
O=C(CSc1nnc(-c2ccccc2)n1-c1ccc(Cl)cc1)Nc1ccc2cn[nH]c2c1	1.3	0.6	x	3.5	x	x
Cc1cccc(Cn2cc(CN3CC(N(C)CCOC(=O)c4cc(C)cc(C)c4)CS3(=O)=O)nn2)c1 (stereo not drawn)	0.8	-14.6	x	3.0	x	x
Cc1ccccc1C(=O)NC1CCCCN(C(C)C)C1=O (stereo not drawn)	0.7	3.5	x	3.2	x	x
CCC[C@H]1[C@@H](NC(=O)c2ccc(N(C)C)cc2)CC[C@@]23CCCN2C(=O)CCC[C@@H]13	-1.3	3.7	x	-4.6	x	x
CC(=O)NCC(=O)OCN1C(=O)c2ccccc2C1=O	10.4*	12.2	-5.2	6.0	-5.0	0.0
O=C(CS(=O)c1cccc(Cl)c1)Nc1ccccc1Cl (stereo not drawn)	11.3*	6.1	0.3	4.3	11.1*	1.2
CCCCOCCCNC(=O)C[C@H]1C[C@@]2(C(=O)OC)C(=C[C@H](COCc3ccccc3)O[C@@H]2C)N(Cc2ccc(Cl)cc2Cl)C1=O	1.3	-17.8	x	1.1	x	x
O=C(COc1ccc(F)c(Cl)c1)N[C@H]1CCCN(CC2CC2)C1	-0.5	-3.4	x	3.5	x	x
Cc1ccc(S(=O)(=O)N2[C@@H](c3ccc(Cl)cc3)C(C(=O)O)=CC[C@H]2c2ccc(Cl)cc2)cc1	9.8*	-39.8	9.4	-7.5	-4.2	-4.5
CCOC(=O)C1=C(C)OC2(O)c3ccccc3C(=O)C12O (stereo not drawn)	10.3*	12.5	x	2.1	-1.9	-3.8
O=C(NC1CCC1)C1CCC(=O)N(Cc2cccc(F)c2)C1 (stereo not drawn)	10.3*	4.3	0.9	-1.6	0.6	0.8
CN[C@H]1C[C@H]2c3cc(-c4ccccc4C)ccc3CCN2C[C@H]1[C@H](C)O	-22.5	3.2	x	-30.8	x	x
CC(C)c1ccc(NC(=O)Cc2ccc(NC3=NC4CS(=O)(=O)CC4S3)cc2)cc1 (stereo not drawn)	10.7*	0.8	2.7	4.1	-4.0	-2.8
O=C(Cc1ccc(F)cc1)Nc1ccc(F)c([N+](=O)[O-])c1	9.8*	0.2	-1.5	3.6	-1.6	2.2
CC1CCN(S(=O)(=O)c2ccc3c(c2)N(CC(=O)NCCCN2C(C)CCCC2C)C(=O)CO3)CC1 (stereo not drawn)	10.7*	-3.3	0.2	-6.2	-6.4	-1.8
CC(C)CN1C(=O)C[C@]2(C(=O)N(C)c3ccc(NC(=O)c4cc(F)ccc4F)cc32)C1c1ccccc1 (stereo partly drawn)	-0.8	-7.8	x	0.7	x	x
COc1cc(/C=C2/SC(=S)N(Cc3ccccc3)C2=O)cc(Cl)c1O	-29.4	-8.1	-12.4	-47.2	x	x
SMILES	PLC-gamma1 inh	sPLA2-III inh	DAGLB inh	PLC-beta3 inh	PLCgamma1 ctr	PLCbeta3 conf
COc1ccc(CCNC(=O)C2CC(=O)N(C3CCCC3)C2)cc1OC (stereo not drawn)	3.8	7.6	0.1	-1.1	x	x
Cc1onc(-c2ccccc2)c1C(=O)NC(=S)NNC(=O)c1ccncc1	-5.8	19.0	1.6	-6.0	x	x
CCOC(=O)N1CCN(C(=O)C[C@H]2C(=O)N(Cc3ccc(OC)cc3)C3=CCCC[C@@]32C(=O)OCC)CC1	11.2*	3.5	x	2.1	-7.3	-2.1
O=C(CSc1nnc(-c2cccs2)o1)Nc1cc(Cl)cc(Cl)c1	1.0	-16.1	x	0.6	x	x
O=C(/C=C/c1cccc([N+](=O)[O-])c1)N1CC[C@@]2(O)CCCC[C@H]2C1	10.5*	4.1	-0.7	1.9	0.5	-2.3
COC(=O)C1CN(Cc2cn(Cc3ccc(C)cc3)nn2)CCS(=O)(=O)N1Cc1ccc(F)cc1 (stereo not drawn)	1.1	-10.6	x	1.3	x	x
COc1ccc([N+](=O)[O-])cc1NC(=O)Nc1ccccc1	2.4	-3.8	1.6	-0.5	x	x
Cc1ccc(-c2nnc(SCc3ccc([N+](=O)[O-])cc3)n2-c2ccccc2)cc1	3.4	-1.0	x	-2.5	x	x
CCOC(=O)Cn1nnc(-c2ccccc2)n1	2.9	6.6	-1.7	13.6*	-2.4	2.2
CC(C)(C)c1ccc(-c2nnc(SCC(=O)Nc3ccc(S(=O)(=O)Nc4nccs4)cc3)n2Cc2ccco2)cc1	-1.1	0.3	x	-7.8	x	x
CN(C(=O)CS(=O)(=O)c1cccc(Cl)c1)c1ccccc1	11.4*	-16.9	1.2	3.3	-3.2	-1.5
Cc1ccc(-c2cccc3[nH]cc(C)c23)s1	-6.8	-5.6	x	-16.7	x	x
NC(=O)C1=CN([C@@H]2O[C@H](COP(=O)(O)OP(=O)(O)OC[C@H]3O[C@@H](n4cnc5c(N)ncnc54)[C@H](O)[C@@H]3O)[C@@H](O)[C@H]2O)C=CC1	29.2*	4.4	x	-10.6	32.0*	-18.3
CCOC(=O)[C@]12CCCC=C1N(CCCOC)C(=O)[C@@H]2CC(=O)NCc1ccc(C)o1	10.0*	2.1	x	3.4	6.4	0.1
Cc1cnc(C(=O)OCC(=O)NCc2ccc3c(c2)OCO3)cn1	3.3	3.8	-2.3	11.5*	-3.2	-3.5
Cc1ccc(C(=O)OCC(=O)N2C(C)CCCC2C)s1 (stereo not drawn)	-1.5	-5.6	-2.6	-2.6	x	x
CCCC(=O)NNC(=O)CCC(=O)Nc1ccccc1Cl	10.1*	-3.3	-0.5	-0.5	-4.2	-1.6
CC/C(Cc1ccccc1)=N/NC(=O)CNC(=O)c1ccc(Cl)cc1Cl	10.8*	7.5	1.0	-1.3	-5.0	-1.5
CCOc1ccc2nc(SCC(=O)Nc3ncccn3)[nH]c2c1	10.9*	6.5	-0.7	5.3	-4.7	-2.1
N=C(N)SCc1ccccn1	0.7	-7.4	-0.8	-3.0	x	x
COC(=O)[C@H](C(C)C)N1Cc2nnn(Cc3ccccc3)c2-c2ccccc2S1(=O)=O	-0.8	1.2	x	1.8	x	x
